Among the data in ChEMBL document CHEMBL1201862, “PubChem BioAssay data set” (2004) are Potency values, retold here.

Molecules are shown by their SMILES. The whole screen tested about 400,000 compounds, of which about 2,100 (0.53%) were called active. Another 14% or so got no clear call; they are omitted. The rule behind the calls is not given here. The list comes from a sample in which actives are over-represented; it also holds similar structures and randomly drawn compounds.

Ataxin-2 (Homo sapiens), sequence (Q99700 whole entry): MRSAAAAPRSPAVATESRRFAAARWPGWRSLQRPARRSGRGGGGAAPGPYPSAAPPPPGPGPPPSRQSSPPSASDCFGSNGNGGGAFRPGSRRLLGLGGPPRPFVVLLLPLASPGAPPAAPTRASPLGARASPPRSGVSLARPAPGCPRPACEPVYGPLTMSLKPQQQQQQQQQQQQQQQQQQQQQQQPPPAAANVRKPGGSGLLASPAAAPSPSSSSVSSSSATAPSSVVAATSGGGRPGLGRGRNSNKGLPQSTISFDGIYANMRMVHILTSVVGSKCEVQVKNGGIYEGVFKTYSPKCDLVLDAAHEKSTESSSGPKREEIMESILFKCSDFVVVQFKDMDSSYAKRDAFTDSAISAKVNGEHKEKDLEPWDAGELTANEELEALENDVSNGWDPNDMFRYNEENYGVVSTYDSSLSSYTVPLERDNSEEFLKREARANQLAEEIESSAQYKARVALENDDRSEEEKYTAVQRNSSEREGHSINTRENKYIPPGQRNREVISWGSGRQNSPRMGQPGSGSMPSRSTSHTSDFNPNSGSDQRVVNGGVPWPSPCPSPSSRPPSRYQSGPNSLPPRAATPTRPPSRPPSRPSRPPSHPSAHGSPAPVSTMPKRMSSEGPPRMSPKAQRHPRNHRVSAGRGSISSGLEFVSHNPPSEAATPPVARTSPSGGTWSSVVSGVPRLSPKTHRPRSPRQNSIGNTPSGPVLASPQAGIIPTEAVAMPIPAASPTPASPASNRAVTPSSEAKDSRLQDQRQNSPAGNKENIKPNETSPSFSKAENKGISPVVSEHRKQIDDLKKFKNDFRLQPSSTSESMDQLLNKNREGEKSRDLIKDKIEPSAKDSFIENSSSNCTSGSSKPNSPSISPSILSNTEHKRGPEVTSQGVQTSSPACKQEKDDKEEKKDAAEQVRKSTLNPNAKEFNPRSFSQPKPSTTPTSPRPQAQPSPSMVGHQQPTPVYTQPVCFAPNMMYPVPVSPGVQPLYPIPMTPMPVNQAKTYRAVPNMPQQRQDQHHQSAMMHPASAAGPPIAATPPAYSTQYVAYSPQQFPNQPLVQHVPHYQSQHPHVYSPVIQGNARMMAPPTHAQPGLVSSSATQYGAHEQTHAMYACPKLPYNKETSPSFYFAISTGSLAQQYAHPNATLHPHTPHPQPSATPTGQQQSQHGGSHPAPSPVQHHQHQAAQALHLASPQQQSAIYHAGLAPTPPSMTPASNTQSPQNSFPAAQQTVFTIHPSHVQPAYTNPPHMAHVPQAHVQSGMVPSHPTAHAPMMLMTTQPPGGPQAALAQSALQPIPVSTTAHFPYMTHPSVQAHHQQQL

This assay addresses Ataxin-2 (Homo sapiens) (UniProt Q99700). The experiment in a line: qHTS for Inhibitors of ATXN expression. It counts as functional. A general note: Quantitative high-throughput screening tests each substance at several concentrations.
On to `COCCn1c(SCC(=O)Nc2ccc(NC(C)=O)cc2)nc2ccccc2c1=O`, for which the Potency result was “inactive”. Next, `Cc1ccc(Cl)c(NC(=O)CSc2nnc(O)n2C2CC2)c1Cl`: “inactive”; `COc1ccccc1-c1cc(C(F)(F)F)nc(S(=O)(=O)CCCC(=O)NCc2ccc(F)cc2)n1`: 26.7 µM (active). Next, `CCOC(=O)C1(C)C=C(Nc2ccc(NC(C)=O)cc2)C(=O)N1c1ccc(NC(C)=O)cc1` (stereo not given): “inactive”. Regarding `Cc1ccc(NC(=O)CSc2nc3nc(O)cc(O)c3s2)c(Br)c1`, the Potency result was “inactive”. Next, `Cc1ccc(C(=O)c2coc3c2C(=O)C(=O)c2ccccc2-3)cc1`: 39.8 µM (active). Turning to `CC(C)NS(=O)(=O)c1ccc(NC(=O)C(C)OC(=O)C2CCC2)cc1` (stereo not given), the Potency result is “inactive”. Next, `CCN(CC)c1ccc2cc(C=O)c(=O)oc2c1`: “inactive”; `COC(=O)c1c(NC(=O)c2ccc(S(=O)(=O)N3CCCCC3C)cc2)sc2c1CCN(C(C)C)C2` (stereo not given): “inactive”. Next, `CC[C@H](CO)Oc1cc(NCc2ccc(Cl)c(Cl)c2)c2ncn(C(C)C)c2c1`: 35.5 µM (active); `FC(F)(F)c1nnc(-c2ccccc2)nc1Sc1ccccc1`: 39.8 µM (active); `CC(C)c1ccc(C(=O)N2CCN(c3cnn(C)c(=O)c3Cl)CC2)cc1`: “inactive”.

Take `CC(C)OCCCNC(=O)CN1C(=O)c2cccc3cccc1c23`: the Potency result was “inactive”. As for `CCn1nc(NC(=O)c2ccccc2)c2cc3cccc(C)c3nc21`, the entry is “inactive”; as for `COc1ccc2nc(-c3ccccc3)cc(C(=O)OCC(=O)N3CC(C)OC(C)C3)c2c1` (stereo not given), “inactive”; as for `COc1ccc(C2CC(c3ccc4ccccc4c3)=NN2C(=O)CNC2CCCCC2)cc1` (stereo not given), 39.8 µM (active).

`CC1(C)C(=O)Nc2ccccc2N1C(=O)COC(=O)Cc1ccc(Cl)c(Cl)c1`: the Potency entry was “inactive”. Consider `Cc1cccc(NC2=NC(=O)/C(=C/c3cccnc3)S2)c1`, for which the Potency entry is “inactive”. Next, `O=C(O)c1ccc(-c2ccc(/C=C3\NC(=O)N(Cc4ccc(Cl)cc4)C3=O)o2)cc1Cl`: “inactive”; `CCOC(=O)C1CCCc2c1[nH]c1ccc(Cl)cc21` (stereo not given): “inactive”; `C=C1CC2(OC1=O)c1ccccc1CCc1ccccc12`: 5.97 µM (active). In the case of `COc1ccc(-c2cnc(C(N)=O)c(O)n2)cc1`, the Potency result was “inactive”.

As for `CCCNC(=O)c1ccc2c(O)c(O)c(-c3ccc(C)cc3)nc2c1`, the Potency result is “inactive”.

On to `CCOC(=O)c1c(NC(=O)c2ccc(S(=O)(=O)N(C)C3CCCCC3)cc2)sc2c1CCN(C(C)C)C2`, for which the Potency result is “inactive”. Next, `CCCCN1C(=O)C(O)(CC(=O)c2ccc(C)cc2C)c2cc(Br)ccc21` (stereo not given): 31.6 µM (active); `O=[N+]([O-])c1ccc(C2(O)C[N+](c3ccccc3)=C3SCCN32)cc1` (stereo not given): “inactive”.

As for `CCC1Cc2c(nc(N)c3c(N)nc(N4CCOCC4)c(C#N)c23)O1` (stereo not given), the Potency entry is “inactive”.

In the case of `COc1ccccc1N1CCN(C2CCCN(C(=O)c3csc(C)n3)C2)CC1` (stereo not given), the Potency entry is “inactive”. As for `Cc1cc(C)nc(-n2nc(C)c3c2NC(=O)CC3c2ccccc2OC(C)C)n1` (stereo not given), the figure is 25.1 µM (active); as for `CCC(=O)NCCCc1nc2ccccc2n1Cc1ccccc1F`, “inactive”.

On to `OCC1(CC2CCCCO2)CCN(Cc2ccccc2-c2ccco2)CC1` (stereo not given), for which the Potency entry was “inactive”.

Consider `O=C(NCc1ccco1)C1CCC(N2C(=O)C3C4CCC(C4)C3C2=O)CC1` (stereo not given), for which the Potency entry was “inactive”. Next, `CC(=O)Oc1ccccc1C(=O)C=Cc1cccc([N+](=O)[O-])c1`: 39.8 µM (active). Regarding `Cc1ccc(NC(=O)c2cccc(Oc3ccc([N+](=O)[O-])cc3)c2)c(C(=O)O)c1`, the Potency result is “inactive”. As for `O=C(CCC(=O)N/N=C/c1cc(Cl)cc(Cl)c1O)NCc1ccccc1`, the entry is “inactive”; as for `Nc1nc(N)c2cc(CNc3ccc(Cl)c(Cl)c3)ccc2n1`, 11.2 µM (active); as for `O=C(Nc1cccnc1)Nc1cccc(F)c1`, “inactive”. Next, `C/C(=N\NC(=O)C1CC1)c1ccc(OC(F)F)cc1`: “inactive”; `COc1ccccc1NC(=O)Nc1nc(C(N)Cc2ccc(C(F)(F)F)cc2)cs1` (stereo not given): 39.8 µM (active). Next, `O=S(=O)(NN=C(NS(=O)(=O)c1ccccc1)c1ccccc1)c1ccccc1`: “inactive”; `CC(=O)Oc1ccc(N2C(=O)c3cccc4c([N+](=O)[O-])ccc(c34)C2=O)cc1`: “inactive”. Take `CN1CCN(S(=O)(=O)c2ccc(NC(=O)COc3ccccc3)cc2)CC1`: the Potency entry was “inactive”.

Turning to `O=C(c1ccc(Cl)cc1)C(CN1CCCCC1)c1ccccc1` (stereo not given), the Potency was 31.6 µM (active). As for `COc1ccc(-c2cn3nc4c(nc3n2)CCCC4)cc1`, the entry is “inactive”; as for `Cc1ccc(S(=O)(=O)N2C[C@H]3n4c(=O)ccc(=O)n4C[C@H](OC(=O)NCc4ccccc4F)[C@@]3(O)C2)cc1`, 35.5 µM (active); as for `COc1ccc(/C=N/Nc2cc(C)nc3ccc(OC)cc23)c(OC)c1`, “inactive”. Turning to `COc1ccc(CNc2nc3ccccc3n2C)c(OC)c1`, the Potency result was “inactive”. Next, `CCOC(=O)c1cc2c(=O)n3cccc(C)c3nc2n(CCOC)/c1=N\C(C)=O`: “inactive”. In the case of `S=C(NNC(=S)NC1CC2C=CC1C2)NC1CC2C=CC1C2` (stereo not given), the Potency result was “inactive”. `COc1c2c(c(OC)c3c1c(=O)c1ccccc1n3C)OCO2`: the Potency entry was “inactive”. Next, `COc1cccc(-c2cnc3c(NC=O)cc(-c4ccc(N(C)C)cc4)cn23)c1`: “inactive”; `COc1ccc(NC(=O)c2c(NCc3sccc3C)sc3c2CCCCC3)c(OC)c1`: 39.8 µM (active). As for `COc1ccc(CNCCC2(C(C)C)CCOC(C)(C)C2)cc1` (stereo not given), the entry is “inactive”; as for `CCN(CC)c1ccc(C(=O)c2cnc(/N=C/N(C)C)s2)cc1`, “inactive”; as for `CCOCCCN=C(S)NCCNc1nc2ccc(C)cc2cc1C#N`, “inactive”. With `CCCCCC(=O)N[C@@H](c1ccccc1)[C@@H](O)C(=O)O[C@H]1C[C@@]2(O)[C@@H](OC(=O)c3ccccc3)C3[C@](C)(C(=O)[C@H](OC(C)=O)C(=C1C)C2(C)C)[C@@H](O)C[C@H]1OC[C@@]31OC(C)=O` (stereo not given in full), the Potency is 6.31 µM (active). As for `CCCCCCSc1ccc(-c2nc3cnccn3c2NCCCC)cc1`, the entry is “inactive”. As for `O=C(COc1ccc([N+](=O)[O-])cc1)N(C1CCCCC1)C1CCS(=O)(=O)C1` (stereo not given), the entry is “inactive”; as for `Cc1cccc(NC(=O)NNC(=O)c2cc3ccccc3cc2O)c1C`, “inactive”. Turning to `COc1cc2c(C#CCCO)c(-c3ccc(C#N)cc3)oc(=O)c2cc1OC`, the Potency result was “inactive”. Next, `CC(C)(C)OC(=O)NCCc1nnc(S(=O)(=O)Cc2ccc(Cl)cc2Cl)o1`: 17.8 µM (active); `Cc1ccc(Cl)c(OCCCCN(C)Cc2ccccc2)c1`: 28.2 µM (active); `CCc1ccc(S(=O)(=O)Nc2ccc(-c3nc4cccnc4s3)cc2)s1`: “inactive”.

In the case of `C=CCN1CCN(C(=O)CSc2ccccc2)CC1`, the Potency entry was “inactive”. Next, `CC(=O)Nc1ccc(NC(=O)CCC(=O)Oc2ccc(C)cc2)cc1`: “inactive”; `Cc1cc(C)n(-c2nc(NCCCN(C)C)c3c4c(sc3n2)CCCC4)n1`: 25.1 µM (active). With `O=C(Oc1ccc(OC(=O)C2CCC2)cc1)C1CCC1`, the Potency entry was “inactive”. Next, `C=CCOC(=O)C(=O)/C=C/c1coc2ccccc2c1=O`: “inactive”; `CCOC(=O)C1CCN(S(=O)(=O)c2ccc3c4c(cccc24)C(=O)N3)CC1`: “inactive”.

As for `CCCCOc1ccc(C(=O)NCCc2ccccc2)cc1`, the Potency result is “inactive”.

For `CCNc1nc(-c2sc(NC(=O)C(C)(C)C)nc2C)c(-n2cc(-c3ccccc3)nn2)s1`, the Potency is 15.8 µM (active). Take `Cc1c(N=C2C=C(Br)C(=O)C(Br)=C2)c(=O)n(-c2ccccc2)n1C`: the Potency result is “inactive”. As for `CC(C)(C)NC(=O)NCc1cccnc1`, the entry is “inactive”; as for `CCCCN1CCc2c1nc1ccc(Br)cc1c2N`, 31.6 µM (active). As for `COc1ccccc1N1C(=O)C2C(C(=O)c3ccccc3)=NN(c3ccccc3)C2C1=O` (stereo not given), the entry is “inactive”; as for `S=C(NCCCN1CCOCC1)N1CCN(c2nc(-c3ccc(Cl)cc3)cs2)CC1`, 31.6 µM (active); as for `O=C(Nc1ccc2cccnc2c1)c1ccc(Br)cc1`, “inactive”. As for `C=CCSc1nnc(C)c(/C=C/Nc2ccc(Cl)cc2)n1`, the entry is “inactive”. With `CCNS(=O)(=O)c1ccc(CCC(=O)N2CCc3ccccc3C2)cc1`, the Potency result is “inactive”. Next, `Cn1c(Cl)cnc1C(O)(c1ccccc1)c1ccccc1`: “inactive”; `Cn1c(=O)c2nc3ccc(NC(=O)C(F)(F)F)cc3nc2n(C)c1=O`: “inactive”; `O=c1oc2ccccc2cc1-c1nc2c(s1)CCc1ccccc1-2`: “inactive”.

`COc1ccc(C2C=C(c3ccc(F)cc3)Nc3nc(-c4ccc(Cl)cc4)nn32)cc1` (stereo not given): the Potency entry is “inactive”. As for `CC(=O)Oc1ccc2cc(-c3nc4ccccc4n3C)c(=O)oc2c1`, the Potency result is “inactive”. On to `O=C1c2cccc3cccc(c23)C(=O)C1(O)O`, for which the Potency was 15 µM (active). Consider `Nc1c(C(=O)NCCN2CCOCC2)c2nc3ccccc3nc2n1CCc1ccccc1F`, for which the Potency result is “inactive”. Consider `O=C(NN/C=C1/C(=O)N(c2ccc(Cl)cn2)C(=O)c2ccccc21)C1CC1`, for which the Potency result was “inactive”. For `CCN1CCN(Cc2c(O)ccc3cc(-c4ccc(OC)cc4)c(=O)oc23)CC1`, the Potency entry is “inactive”.

On to `CC(C)C[C@H](NC(=O)c1[nH]cnc1C(=O)NCCCCCNC(=O)OC(C)(C)C)C(=O)OC(C)(C)C`, for which the Potency is 35.5 µM (active). Take `COc1ccc(C2c3c(ncn(CCN4CCOCC4)c3=N)Oc3ccc4ccccc4c32)cc1OC` (stereo not given): the Potency is 14.1 µM (active). With `CCOc1cc(/C=C2\COc3ccccc3C2=O)cc(Br)c1OCC(=O)N(C)C`, the Potency is 28.2 µM (active). Consider `CCN(CC)c1ncnc2c1cnn2Cc1ccc(Cl)cc1`, for which the Potency entry was “inactive”. `Nc1cccc2c1C(=O)N(C(=O)c1cccc(S(=O)(=O)N3CCCCCC3)c1)C2=O`: the Potency entry is “inactive”. Next, `CCCCC(CC)CN1C(=O)/C(=C/c2c[nH]nc2-c2ccccc2)SC1=S` (stereo not given): 22.4 µM (active); `CCCCN(C)S(=O)(=O)c1ccc(C(=O)Nc2sc3c(c2C(=O)OCC)CCN(C(C)C)C3)cc1`: “inactive”; `COc1ccc(/C=N/NC(=O)c2sccc2C)c2ccccc12`: “inactive”.

On to `O=C(NC1CCCCC1)Sc1ccc(Cl)cc1`, for which the Potency is 35.5 µM (active). As for `O=C(O)/C=C/c1cn(-c2ccccc2)nc1-c1cccs1`, the entry is “inactive”; as for `Cc1ccc(-n2nc3c(N4CCCC(C(=O)NCCc5ccccc5)C4)nnc(C)c3c2C)cc1` (stereo not given), 20 µM (active); as for `COC(=O)c1cscc1S(=O)(=O)Cc1ccccc1`, “inactive”.
